# Measurements from PubChem BioAssay.
# The source made the active and inactive calls.
# Tests used:
# [1] = E. coli DRC41 culture turbidity changes, primary screen, E. coli filamentation inducer project, strain DRC41, OD650, 48 h (AID 1152);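 also: E. coli MC1000 strain DRC41 lacking acrAB efflux pump and sulA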; settings: E. coli DRC41 (acrAB sulA), higher = more signal, called active from +8 up or from −8 down
# [2] = small-molecule binders of probe aLefty1, primary screen, biochemical, small-molecule microarray, 635/667 nm fluorescence (AID 1153); settings: higher = more signal;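 also: score merges spot fluorescence with signal-to-noise ratio from the scanned slide images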
# [3] = PSAC antagonists in infected red cells, primary screen, cell-based, P. falciparum Indochina, OD700, 1 h (AID 1154); settings: P. falciparum Indochina infected RBC osmotic lysis, higher = more signal, called active from +8 up or from −8 down
# [4] = PSAC antagonists in infected red cells, primary screen, cell-based, P. falciparum Indochina, OD700, 2 h (AID 1155);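 also: lysis reports solute entry through the parasite surface anion channel PSAC; channel blockers reduce lysis of infected cells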; settings: P. falciparum Indochina infected erythrocytes, osmotic lysis OD700; higher = more signal, called active from +8 up or from −8 down
# [5] = osmotic lysis modulators in infected erythrocytes, primary screen, PSAC antagonist project, cell-based, P. falciparum Indochina, OD700, 3 h (AID 1156); settings: higher = more signal, called active from +8 up or from −8 down
# [6] = PSAC antagonists in infected red cells, primary screen, cell-based, P. falciparum Indochina, OD700, 18 h (AID 1157); settings: P. falciparum Indochina infected erythrocytes, osmotic lysis OD700, 18 h; higher = more signal, called active from +8 up or from −8 down
# [7] = modulators of S6 phosphorylation in cells, primary screen, cell-based, A549, cytoblot, luminescence, serum-stimulated (AID 1158); settings: A549 phospho-S6 cytoblot, 5 h, higher = more signal;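 also: serum-stimulated A549 lung adenocarcinoma cells; signal is phosphorylated S6 detected by cytoblot immunostaining with HRP secondary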
# [8] = target: NADPH oxidase 2 (Homo sapiens) (UniProt P04839); assay: NOX2-dependent H2O2 signal modulators, primary screen, NOX inhibitor project, cell-based, HEK293-NOX2, PMA-stimulated, Amplex Red fluorescence (AID 1159); settings: 45 min, higher = more signal, called active from +8 up or from −8 down; also: test concentration not given here
# [9] = target: NADPH oxidase 4 (Homo sapiens) (UniProt Q9NPH5); assay: NOX4-dependent H2O2 signal modulators, primary screen, NOX inhibitor project, cell-based, HEK293-NOX4, tetracycline-induced, Amplex Red fluorescence (AID 1160); settings: 45 min, higher = more signal, called active from +8 up or from −8 down
# [10] = target: NADPH oxidase 5 (Homo sapiens) (UniProt Q96PH1); assay: NOX5-dependent H2O2 signal modulators, primary screen, NOX inhibitor project, cell-based, HEK293-NOX5, Amplex Red fluorescence (AID 1161); settings: HEK293-NOX5, ionomycin, 45 min, higher = more signal
# Chain of NADPH oxidase 5 (Homo sapiens) (Q96PH1 whole entry, looked up): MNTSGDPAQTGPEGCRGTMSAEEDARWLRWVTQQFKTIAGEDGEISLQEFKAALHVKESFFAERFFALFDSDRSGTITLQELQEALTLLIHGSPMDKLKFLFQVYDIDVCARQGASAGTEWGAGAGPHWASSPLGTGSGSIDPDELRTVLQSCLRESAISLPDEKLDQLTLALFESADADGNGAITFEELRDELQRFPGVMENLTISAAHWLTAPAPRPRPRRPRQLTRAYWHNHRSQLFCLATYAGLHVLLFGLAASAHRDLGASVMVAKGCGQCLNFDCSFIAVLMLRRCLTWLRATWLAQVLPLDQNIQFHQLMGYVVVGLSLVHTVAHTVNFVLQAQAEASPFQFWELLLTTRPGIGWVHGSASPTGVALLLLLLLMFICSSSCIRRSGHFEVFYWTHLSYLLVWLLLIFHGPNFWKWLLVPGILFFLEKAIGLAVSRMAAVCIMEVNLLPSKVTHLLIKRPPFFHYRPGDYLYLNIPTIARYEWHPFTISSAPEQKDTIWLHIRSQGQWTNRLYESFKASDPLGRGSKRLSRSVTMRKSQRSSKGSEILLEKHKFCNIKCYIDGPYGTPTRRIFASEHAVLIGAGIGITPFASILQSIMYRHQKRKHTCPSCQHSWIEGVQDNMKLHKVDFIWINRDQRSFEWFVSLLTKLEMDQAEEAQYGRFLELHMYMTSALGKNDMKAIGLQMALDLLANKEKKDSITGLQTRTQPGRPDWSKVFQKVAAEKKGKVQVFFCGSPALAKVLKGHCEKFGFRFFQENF
# Chain of NADPH oxidase 4 (Homo sapiens) (Q9NPH5 whole entry, looked up): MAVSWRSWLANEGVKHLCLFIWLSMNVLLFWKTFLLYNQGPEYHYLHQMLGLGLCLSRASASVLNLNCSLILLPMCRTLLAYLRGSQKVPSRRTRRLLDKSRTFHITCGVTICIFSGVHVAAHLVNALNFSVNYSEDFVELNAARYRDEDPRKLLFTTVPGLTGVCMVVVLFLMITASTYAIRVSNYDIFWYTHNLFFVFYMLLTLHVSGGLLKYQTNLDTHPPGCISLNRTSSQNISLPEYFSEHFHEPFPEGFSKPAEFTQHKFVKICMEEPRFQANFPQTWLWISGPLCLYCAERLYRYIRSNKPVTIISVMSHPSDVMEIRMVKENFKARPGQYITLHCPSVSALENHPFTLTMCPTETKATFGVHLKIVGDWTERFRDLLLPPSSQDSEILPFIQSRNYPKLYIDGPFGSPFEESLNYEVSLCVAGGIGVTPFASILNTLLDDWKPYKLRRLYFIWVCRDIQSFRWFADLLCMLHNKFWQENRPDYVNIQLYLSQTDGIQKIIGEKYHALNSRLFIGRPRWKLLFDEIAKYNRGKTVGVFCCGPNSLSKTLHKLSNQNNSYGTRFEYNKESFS
# Chain of NADPH oxidase 2 (Homo sapiens) (P04839 whole entry, looked up): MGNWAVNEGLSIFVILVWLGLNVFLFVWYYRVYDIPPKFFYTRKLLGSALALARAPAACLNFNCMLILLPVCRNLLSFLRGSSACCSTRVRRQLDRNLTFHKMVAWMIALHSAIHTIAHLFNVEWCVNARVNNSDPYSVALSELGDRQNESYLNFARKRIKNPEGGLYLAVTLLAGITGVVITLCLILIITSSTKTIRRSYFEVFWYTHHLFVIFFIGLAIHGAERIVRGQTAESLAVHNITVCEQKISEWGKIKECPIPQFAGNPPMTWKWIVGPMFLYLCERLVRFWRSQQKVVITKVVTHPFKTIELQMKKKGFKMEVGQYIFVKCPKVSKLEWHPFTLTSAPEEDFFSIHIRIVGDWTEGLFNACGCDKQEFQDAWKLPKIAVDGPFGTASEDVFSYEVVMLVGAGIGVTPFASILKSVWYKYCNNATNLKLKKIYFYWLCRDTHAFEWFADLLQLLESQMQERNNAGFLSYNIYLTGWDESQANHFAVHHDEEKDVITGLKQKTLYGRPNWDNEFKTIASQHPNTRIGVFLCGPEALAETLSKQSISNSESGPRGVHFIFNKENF
SMILES,z-score [1],composite z-score [2],z-score [3],z-score [4],z-score [5],z-score [6],z-score [7],z-score [8],z-score [9],z-score [10]
CO[C@@H]1COC(=O)CCC[C@@H](C)[C@H](OC)COC(=O)[C@H](Cc2ccccc2)NC(=O)CC=C[C@H]1C,0.585 (inactive),-0.235,1.99 (inactive),1.07 (inactive),1.21 (inactive),0.368 (inactive),1.02,0.0908 (inactive),-0.255 (inactive),-0.444
O=C1[C@H]2[C@H]3[C@H](O)[C@H](O)CC(=NOCc4ccccc4)[C@H]3CC[C@H]2C(=O)N1c1ccc(F)cc1F,-0.139 (inactive),-0.761,9.01 (active),1.42 (inactive),0.155 (inactive),-0.304 (inactive),-0.392,-4.97 (inactive),0.187 (inactive),-0.471
CCOC(=O)CCN1C(=O)[C@H]2[C@H]3[C@H](O)[C@H](O)CC(=NNC(=O)OCc4ccc(OC)cc4)[C@@H]3CC[C@H]2C1=O,0.0393 (inactive),0.0288,6.59 (inactive),1.07 (inactive),-0.495 (inactive),0.353 (inactive),-0.587,-3.2 (inactive),-0.169 (inactive),-0.974
COCCOC(=O)N1C(=O)[C@@]2(c3cc(C#CC4(O)CCCCCC4)ccc31)[C@H](C(=O)N1CCN(c3ncccn3)CC1)[C@H]1C(=O)O[C@H](c3ccccc3)[C@H](c3ccccc3)N1[C@@H]2c1ccc(OCCO)cc1,1.74 (inactive),0.485,11.7 (active),2.25 (inactive),1.35 (inactive),1.19 (inactive),0.372,1.69 (inactive),-0.754 (inactive),1.24
COC(=O)[C@@]1(Cc2ccccc2)[C@H]2c3cc(C(=O)N4CCCC4)n(Cc4ccccn4)c3C[C@H]2CN1C(=O)c1ccccc1,-1.04 (inactive),1.27,2.24 (inactive),0.278 (inactive),2.27 (inactive),1.03 (inactive),0.741,0.401 (inactive),-1.83 (inactive),-3.72
C[C@@H]1C=CCC(=O)OC[C@H](C)C(=O)N2CCC[C@H]2C(=O)OC1,0.665 (inactive),-0.384,0.29 (inactive),0.149 (inactive),1.11 (inactive),0.097 (inactive),-0.39,-0.49 (inactive),0.445 (inactive),-0.764
CCN1C(=O)[C@H]2[C@H]3[C@H](O)[C@H](O)CC(=NOCc4ccccc4)[C@@H]3CC[C@H]2C1=O,0.401 (inactive),0.0224,0.425 (inactive),-1.09 (inactive),-0.0231 (inactive),-2.2 (inactive),2.27,-0.521 (inactive),-0.0627 (inactive),0.388
CCCNC(=O)[C@@H]1c2ccccc2C(=O)N(Cc2ccccc2Cl)[C@H]1c1ccc(CO)cc1,2.47 (inactive),0.227,1.8 (inactive),0.0323 (inactive),0.621 (inactive),-0.505 (inactive),0.335,-0.988 (inactive),0.601 (inactive),-0.33
CO[C@@H]1COC(=O)CCC[C@@H](C)[C@H](OC)COC(=O)CCC[C@H]1C,-0.665 (inactive),-0.0933,0.553 (inactive),0.637 (inactive),0.719 (inactive),0.49 (inactive),-0.918,0.545 (inactive),0.567 (inactive),0.031
CCOC(=O)[C@H](Cc1ccccc1)NC(=O)CCC1CC(OC(=O)NCc2ccc3c(c2)OCO3)CC2(CCCC(COC(=O)NCc3cccc(C(F)(F)F)c3)O2)O1 (stereo not given in full),-0.667 (inactive),0.138,-0.272 (inactive),-1.05 (inactive),-0.106 (inactive),-1.37 (inactive),2.74,-0.661 (inactive),-1.35 (inactive),-0.999
CCN1C(=O)[C@H]2[C@H]3[C@H](O)C=CC(=O)[C@@H]3CC[C@H]2C1=O,-0.474 (inactive),-0.265,-0.441 (inactive),-0.343 (inactive),-0.795 (inactive),-0.21 (inactive),0.176,0.0244 (inactive),-0.0152 (inactive),-0.204
CC(C)(C)N1C(=O)[C@H]2[C@H]3[C@H](O)[C@H](O)CC(=NO[C@@H]4O[C@H](CO)[C@@H](O)[C@H](O)[C@H]4O)[C@@H]3CC[C@H]2C1=O,0.383 (inactive),-0.147,1.13 (inactive),0.0656 (inactive),-0.689 (inactive),0.106 (inactive),-0.345,1.01 (inactive),-0.022 (inactive),-2.07
O=C1C[C@@H](O)[C@@H](O)[C@@H]2[C@@H]3C(=O)N(Cc4ccc5c(c4)OCO5)C(=O)[C@@H]3CC[C@@H]12,0.306 (inactive),-0.103,4.63 (inactive),0.632 (inactive),0.311 (inactive),0.182 (inactive),-0.352,0.323 (inactive),-0.209 (inactive),-0.246
CC(C)CON=C1C[C@@H](O)[C@@H](O)[C@@H]2[C@@H]3C(=O)N([C@@H](C)c4ccccc4)C(=O)[C@@H]3CC[C@H]12,0.525 (inactive),-0.192,3.27 (inactive),0.149 (inactive),1.43 (inactive),0.106 (inactive),-0.414,-3.44 (inactive),1.18 (inactive),0.197
COC(=O)[C@@]1(Cc2ccc(F)cc2)[C@@H]2C(=CC(=O)[C@H]2CC(=O)C(=O)N(C)C)CN1C(=O)c1ccccc1,-0.975 (inactive),0.589,3.38 (inactive),1.81 (inactive),-0.25 (inactive),1.45 (inactive),0.172,0.507 (inactive),1.3 (inactive),-0.494
CC(C)CN1CCc2nc(-c3ccccc3)c3c(c2CC1)CO[C@@H](C)C3,0.0991 (inactive),0.0981,0.82 (inactive),0.576 (inactive),0.923 (inactive),-0.142 (inactive),-0.528,1.47 (inactive),-0.0482 (inactive),-0.334
CO[C@H]1COC(=O)[C@H](C)COC(=O)CC=C[C@@H](C)[C@H](OC)COC(=O)CC=C[C@@H]1C,0.738 (inactive),-0.196,-0.654 (inactive),-0.285 (inactive),-0.654 (inactive),-0.188 (inactive),0.648,-0.347 (inactive),0.0281 (inactive),0.625
CC(=O)O[C@H]1C2=C(C(=O)[C@@H]3O[C@@H]31)[C@H]1C(C)O[C@@H]2[C@@]23C(=O)[C@@H]4O[C@@H]4[C@@H](O)C2=CO[C@H](C)[C@@H]13 (stereo not given in full),-0.0954 (inactive),-0.191,-0.0129 (inactive),-0.215 (inactive),-0.0291 (inactive),-0.12 (inactive),-0.56,0.735 (inactive),0.358 (inactive),-0.388
CC(C)c1ccc(NN2C(C(O)c3ccc4c(c3)OCO4)C=CC3C(=O)N(c4ccccc4)C(=O)C32)cc1 (stereo not given),-0.481 (inactive),-0.0593,1.76 (inactive),1 (inactive),0.126 (inactive),0.778 (inactive),-0.467,-0.488 (inactive),-0.912 (inactive),-0.752
O=C1C[C@@H](O)[C@@H](O)[C@@H]2[C@@H]3C(=O)N(C4CCCCC4)C(=O)[C@@H]3CC[C@H]12,-0.246 (inactive),-0.103,1.27 (inactive),0.775 (inactive),-0.059 (inactive),0.423 (inactive),0.403,-1.6 (inactive),0.386 (inactive),-0.883
CCOC(=O)CCN1C(=O)[C@H]2[C@H]3[C@H](O)C=CC(=O)[C@@H]3CC[C@H]2C1=O,-0.221 (inactive),0.0479,-0.0882 (inactive),0.501 (inactive),-0.233 (inactive),0.352 (inactive),0.146,1.22 (inactive),0.463 (inactive),-0.244
CCOC(=O)[C@H](Cc1ccccc1)NC(=O)CCC1CC(OC(=O)NCc2ccc3c(c2)OCO3)CC2(CCCC(COC(=O)NCC3CCCCC3)O2)O1 (stereo not given in full),-0.251 (inactive),0.171,0.732 (inactive),0.45 (inactive),-0.235 (inactive),0.297 (inactive),0.236,1.51 (inactive),0.737 (inactive),0.909
C=CC[C@@H]1C=C[C@H](ON=C[C@@H](OC)[C@H](C)C=CCC(=O)OC)[C@@H](CO)O1,0.324 (inactive),0.0533,0.815 (inactive),1.25 (inactive),-0.335 (inactive),0.465 (inactive),-0.782,-0.022 (inactive),-0.102 (inactive),-0.255
C#CCCCON=C1C[C@@H](O)[C@@H](O)[C@@H]2[C@@H]3C(=O)N(Cc4ccccc4)C(=O)[C@@H]3CC[C@H]12,0.362 (inactive),-0.111,1.38 (inactive),-0.506 (inactive),0.659 (inactive),-1.29 (inactive),0.69,0.162 (inactive),0.196 (inactive),-0.36
COC(=O)C1=C(C)[C@@H](O)[C@@H](C)[C@H](c2c(OC)c(OC)c(C)c(OC)c2OC)O1,-0.472 (inactive),-0.356,0.211 (inactive),0.589 (inactive),0.336 (inactive),0.1 (inactive),-0.468,-0.101 (inactive),-0.0181 (inactive),0.536
CC=CC1=C(CO)[C@H](O)[C@H]2O[C@H]2[C@H]1O,-0.147 (inactive),-0.45,-0.528 (inactive),-0.52 (inactive),-0.382 (inactive),-0.342 (inactive),0.318,1.94 (inactive),-1.82 (inactive),-0.768
